Results reported in PubChem BioAssay (EPA / NIEHS).
Where a structure was tested more than once in an assay, its records may differ in their call. Calls of active or inactive are those of the source. How the source made its calls: active means hit-call score of the fitted dose curve at least 0.9, where 1 is the maximum; inactive means score below 0.9.

Legend:
[1] = read-out: Macrophage colony-stimulating factor (MCSF), CSF1 (gene 1435); test: BSK_hDFCGF_MCSF: BioMAP Diversity Plus: hDFCGF Assay for Macrophage colony-stimulating factor (MCSF) Biomarker Activity (AID 2283060); conditions: primary human foreskin fibroblasts; actives raise or lower the signal
In short: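 Human foreskin fibroblast primary cultures; M-CSF measured by ELISA 24 hours after chemical dosing. Bidirectional fitting relative to DMSO, with overt cytotoxicity tracked by parallel SRB total-protein staining (0.1% SRB, 10% TCA fixation, 560 nm).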

[2] = BSK_hDFCGF_SRB: Viability Assessment in the BioMAP Diversity Plus: hDFCGF Assay (AID 2283061); conditions: primary human foreskin fibroblasts;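 further: cells exposed to compound for 24 h before the read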
In short: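 Human foreskin fibroblasts in 96-well plates were treated 24 h. Total protein was measured by 0.1% SRB staining after 10% TCA fixation, read at 560 nm. Data were fitted bidirectionally against DMSO.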

[3] = read-out: TIMP metallopeptidase inhibitor 1 (TIMP1), TIMP1 (gene 7076); test: BSK_hDFCGF_TIMP1: BioMAP Diversity Plus: hDFCGF Assay for TIMP metallopeptidase inhibitor 1 (TIMP1) Biomarker Activity (AID 2283062); conditions: primary human foreskin fibroblasts; actives raise or lower the signal
In short: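 Human foreskin fibroblast primary cultures dosed for 24 h; secreted/surface TIMP-1 quantified by ELISA. Bidirectional curve fitting against DMSO baseline; cytotoxicity tracked in parallel cultures by SRB total-protein staining.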

[4] = read-out: Monokine induced gamma interferon (MIG), CXCL9 (gene 4283); test: BSK_hDFCGF_MIG: BioMAP Diversity Plus: hDFCGF Assay for Monokine induced gamma interferon (MIG) Biomarker Activity (AID 2283063); conditions: primary human foreskin fibroblasts; actives raise or lower the signal
In short: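 MIG/CXCL9 measured by ELISA 24 h after dosing primary human skin fibroblasts. Activity fitted in both directions against DMSO controls. Cytotoxicity was checked in parallel cultures by SRB staining read at 560 nm.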

[5] = read-out: Matrix Metallopeptidase 1 (MMP1), MMP1 (gene 4312); test: BSK_hDFCGF_MMP1: BioMAP Diversity Plus: hDFCGF Assay for Matrix Metallopeptidase 1 (MMP1) Biomarker Activity (AID 2283064); conditions: primary human foreskin fibroblasts; actives raise or lower the signal
In short: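 ELISA read-out of MMP1 from human foreskin fibroblasts (primary skin cells), 24 h post-dose. Gain or loss of signal was fitted bidirectionally versus DMSO negative control; cytotoxicity was checked by SRB in parallel cultures.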

[6] = read-out: Vascular cell adhesion molecule 1 (VCAM1), VCAM1 (gene 7412); test: BSK_hDFCGF_VCAM1: BioMAP Diversity Plus: hDFCGF Assay for Vascular cell adhesion molecule 1 (VCAM1) Biomarker Activity (AID 2283065); conditions: primary human foreskin fibroblasts; actives raise or lower the signal;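 on AC50: VCAM-1 protein level quantified by ELISA after 24 h chemical exposure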
In short: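 Human foreskin fibroblast primary cells dosed with chemical, VCAM-1 measured by ELISA at 24 h. Bidirectional curve fitting relative to DMSO as negative control/baseline.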

[7] = read-out: Plasminogen activator inhibitor-1 (PAI1), SERPINE1 (gene 5054); test: BSK_hDFCGF_PAI1: BioMAP Diversity Plus: hDFCGF Assay for Plasminogen activator inhibitor-1 (PAI1) Biomarker Activity (AID 2283066); conditions: primary human foreskin fibroblasts; actives raise or lower the signal
In short: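 ELISA readout of PAI-1 from primary human skin fibroblast cultures, 24 h after compound addition. Gain or loss of signal was fitted bidirectionally against DMSO baseline.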

[8] = read-out: Intercellular Adhesion Molecule 1 (ICAM1), ICAM1 (gene 3383); test: BSK_KF3CT_ICAM1: BioMAP Diversity Plus: KF3CT Assay for Intercellular Adhesion Molecule 1 (ICAM1) Biomarker Activity (AID 2283067); conditions: primary human keratinocytes with fibroblasts; actives raise or lower the signal
In short: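 Human keratinocyte–foreskin fibroblast co-culture was treated for 24 h. Cell-surface ICAM-1 was quantified by ELISA, fitted bidirectionally relative to DMSO. Cytotoxicity was checked in parallel cultures by SRB total-protein staining.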

[9] = read-out: Interferon-gamma inducible Protein 10 (IP10), CXCL10 (gene 3627); test: BSK_KF3CT_IP10: BioMAP Diversity Plus: KF3CT Assay for Interferon-gamma inducible Protein 10 (IP10) Biomarker Activity (AID 2283068); conditions: primary human keratinocytes with fibroblasts; actives raise or lower the signal
In short: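 KF3CT co-culture (keratinocytes + foreskin fibroblasts), 24 h compound, IP-10 by ELISA; bidirectional fit vs DMSO baseline.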

[10] = BSK_KF3CT_SRB: Viability Assessment in the BioMAP Diversity Plus: KF3CT Assay (AID 2283069); conditions: primary human keratinocytes with fibroblasts;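 further: total protein by sulforhodamine B staining as a cytotoxicity measure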
In short: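 SRB read-out at 560 nm (0.1% stain, TCA-fixed cells) gauges overt cytotoxicity in a human skin keratinocyte–fibroblast co-culture 24 h post-dosing. Signal change was fitted bidirectionally relative to DMSO control.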

[11] = read-out: Interleukin-1 alpha (IL1a), IL1A (gene 3552); test: BSK_KF3CT_IL1a: BioMAP Diversity Plus: KF3CT Assay for Interleukin-1 alpha (IL1a) Biomarker Activity (AID 2283070); conditions: primary human keratinocytes with fibroblasts; actives raise or lower the signal
In short: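 Primary skin co-culture (keratinocytes, foreskin fibroblasts), 24 h exposure; ELISA for IL-1a; bidirectional curve fit vs DMSO.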

[12] = read-out: TIMP metallopeptidase inhibitor 2 (TIMP2), TIMP2 (gene 7077); test: BSK_KF3CT_TIMP2: BioMAP Diversity Plus: KF3CT Assay for TIMP metallopeptidase inhibitor 2 (TIMP2) Biomarker Activity (AID 2283071); conditions: primary human keratinocytes with fibroblasts; actives raise or lower the signal
In short: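 ELISA readout of TIMP-2 in keratinocyte plus foreskin fibroblast co-cultures (human skin primary cells), 24 h post-dose. Gain or loss of signal fitted relative to DMSO.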

[13] = read-out: Transforming growth factor beta 1 (TGFb1), TGFB1 (gene 7040); test: BSK_KF3CT_TGFb1: BioMAP Diversity Plus: KF3CT Assay for Transforming growth factor beta 1 (TGFb1) Biomarker Activity (AID 2283072); conditions: primary human keratinocytes with fibroblasts; actives raise or lower the signal
In short: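 Read-out: ELISA for TGF-b1 in keratinocyte/foreskin fibroblast human skin co-culture, 24 h after dosing; bidirectional curve fit vs DMSO baseline; gain or loss of signal scored.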

[14] = read-out: C-C motif chemokine 2 (Homo sapiens) (UniProt P13500); test: BSK_KF3CT_MCP1: BioMAP Diversity Plus: KF3CT Assay for Monocyte Chemoattractant Protein 1 (MCP1/CCL2) Biomarker Activity (AID 2283073); conditions: primary human keratinocytes with fibroblasts; actives raise or lower the signal
In short: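 Human keratinocyte–foreskin fibroblast co-culture; MCP-1 measured by ELISA 24 h after dosing. Bidirectional fit vs DMSO; cytotoxicity tracked by SRB total protein in parallel cultures.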

[15] = read-out: Matrix Metallopeptidase 9 (MMP9), MMP9 (gene 4318); test: BSK_KF3CT_MMP9: BioMAP Diversity Plus: KF3CT Assay for Matrix Metallopeptidase 9 (MMP9) Biomarker Activity (AID 2283074); conditions: primary human keratinocytes with fibroblasts; actives raise or lower the signal;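 on AC50: MMP9 protein level quantified by ELISA in the co-culture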
In short: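 ELISA read-out of MMP-9 at 24 h post-dosing in a co-culture of human skin keratinocytes and foreskin fibroblasts. Gain or loss of signal was fitted in both directions against DMSO.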

[16] = read-out: urokinase plasminogen activator (uPA), PLAU (gene 5328); test: BSK_KF3CT_uPA: BioMAP Diversity Plus: KF3CT Assay for urokinase plasminogen activator (uPA) Biomarker Activity (AID 2283075); conditions: primary human keratinocytes with fibroblasts; actives raise or lower the signal
In short: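 Skin co-culture (keratinocytes + foreskin fibroblasts), human primary; 24 h post-dose; uPA by ELISA; gain/loss fit vs DMSO baseline.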

CD40, CD40 (gene 958) = test: BSK_LPS_CD40: BioMAP Diversity Plus: LPS Assay for CD40 Biomarker Activity (AID 2283076); conditions: primary human HUVEC with PBMC; actives raise or lower the signal
In short: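 HUVEC plus PBMC co-culture stimulated with LPS; CD40 quantified by ELISA 24 h after compound dosing. Fitting was bidirectional relative to DMSO. SRB staining of parallel cultures flagged overt cytotoxicity.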

[17] = read-out: E-selectin (Homo sapiens) (UniProt P16581); test: BSK_LPS_Eselectin: BioMAP Diversity Plus: LPS Assay for Eselectin Biomarker Activity (AID 2283077); conditions: primary human HUVEC with PBMC; actives raise or lower the signal
In short: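 Human umbilical vein endothelial cells co-cultured with PBMC under LPS stimulation; cell-surface E-selectin measured by ELISA 24 h after dosing. Change in either direction versus DMSO, with SRB total-protein staining in parallel cultures for cytotoxicity.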

[18] = BSK_LPS_SRB: Viability Assessment in the BioMAP Diversity Plus: LPS Assay (AID 2283079); conditions: primary human HUVEC with PBMC;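 further: total protein by sulforhodamine B absorbance as a cytotoxicity measure; measured one day after compound addition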
In short: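 Co-culture of human umbilical vein endothelial cells and PBMC, read 24 h after dosing. Total protein by 0.1% SRB staining after 10% TCA fixation, absorbance at 560 nm; bidirectional fit against DMSO.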

[19] = read-out: Interleukin-8 (IL8), CXCL8 (gene 3576); test: BSK_LPS_IL8: BioMAP Diversity Plus: LPS Assay for Interleukin-8 (IL8) Biomarker Activity (AID 2283078); conditions: primary human HUVEC with PBMC; actives raise or lower the signal
In short: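 Human umbilical vein endothelial cells co-cultured with PBMC, LPS-stimulated, exposed to compound for 24 h. IL-8 quantified by ELISA; fitted in both directions against DMSO, with SRB total-protein staining of parallel cultures for cytotoxicity.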

Chain of E-selectin (Homo sapiens) (P16581 whole entry, looked up): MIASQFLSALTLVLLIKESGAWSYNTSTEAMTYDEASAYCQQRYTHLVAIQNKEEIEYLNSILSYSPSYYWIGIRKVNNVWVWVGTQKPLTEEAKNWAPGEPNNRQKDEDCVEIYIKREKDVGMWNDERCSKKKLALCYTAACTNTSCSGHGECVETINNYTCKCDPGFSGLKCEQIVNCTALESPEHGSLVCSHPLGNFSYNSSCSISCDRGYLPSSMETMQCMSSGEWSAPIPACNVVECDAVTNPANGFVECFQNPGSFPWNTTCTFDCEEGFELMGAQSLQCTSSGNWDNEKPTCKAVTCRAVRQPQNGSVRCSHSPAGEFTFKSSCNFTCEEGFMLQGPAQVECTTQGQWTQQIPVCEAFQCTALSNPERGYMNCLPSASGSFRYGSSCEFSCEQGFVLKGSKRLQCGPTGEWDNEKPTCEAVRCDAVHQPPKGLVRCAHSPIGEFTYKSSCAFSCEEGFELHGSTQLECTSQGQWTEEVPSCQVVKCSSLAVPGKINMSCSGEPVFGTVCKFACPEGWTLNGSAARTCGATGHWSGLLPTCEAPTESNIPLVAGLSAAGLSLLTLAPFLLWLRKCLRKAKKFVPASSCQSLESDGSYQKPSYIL

## C=CC(=O)OCC(CO)(COC(=O)C=C)COC(=O)C=C
[1]
  AC50: 0.0377 µM (active)
[2]
  AC50: 0.0163 µM (active)
[3]
  AC50: 16 nM (active)
[4]
  AC50: 17.7 nM (active)
[5]
  AC50: 146 nM (active)
[6]
  AC50: 0.0263 µM (active)
[7]
  AC50: 26.6 nM (active)
[8]
  AC50: 0.682 µM (active)
[9]
  AC50: 1.08 µM (active)
[10]
  AC50: 0.592 µM (active)
[11]
  AC50: 517 nM (active)
[12]
  AC50: 0.529 µM (active)
[13]
  AC50: 0.415 µM (active)
[14]
  AC50: 5.44 µM (active)
[15]
  AC50: 0.4 µM (active)
[16]
  AC50: 0.685 µM (active)
CD40, CD40 (gene 958)
  AC50: 454 nM (active)
[17]
  AC50: 311 nM (active)
[18]
  AC50: 749 nM (active)

## CCCCCCCC1CCCC1=O (stereo unspecified)
[1]
  outcome: inactive
[2]
  outcome: inactive
[3]
  outcome: inactive
[5]
  outcome: inactive
[6]
  outcome: inactive
[7]
  outcome: inactive
[8]
  AC50: 30.6 µM (active)
[9]
  outcome: inactive
[10]
  AC50: 35.1 µM (active)
[11]
  outcome: inactive
[12]
  AC50: 31.3 µM (active)
[13]
  AC50: 36.3 µM (active)
[14]
  AC50: 31.5 µM (active)
[15]
  AC50: 28.7 µM (active)
[16]
  AC50: 35.6 µM (active)
CD40, CD40 (gene 958)
  outcome: inactive
[19]
  outcome: inactive
[18]
  outcome: inactive

## CC(=O)c1ccc(C)cc1
[1]
  outcome: inactive
[2]
  outcome: inactive
[3]
  outcome: inactive
[4]
  outcome: inactive
[5]
  outcome: inactive
[6]
  outcome: inactive
[7]
  outcome: inactive
[8]
  outcome: inactive
[9]
  outcome: inactive
[10]
  outcome: inactive
[11]
  outcome: inactive
[12]
  outcome: inactive
[14]
  outcome: inactive
[15]
  outcome: inactive
[16]
  outcome: inactive
CD40, CD40 (gene 958)
  outcome: inactive
[18]
  outcome: inactive

## C=C(F)C(=O)OC(C(F)(F)F)C(F)(F)F
[1]
  outcome: inactive
[2]
  AC50: 38.2 µM (active)
  outcome: inactive
[3]
  outcome: inactive
[5]
  outcome: inactive
[6]
  outcome: inactive
[7]
  outcome: inactive
[8]
  outcome: inactive
[9]
  outcome: inactive
[10]
  outcome: inactive
[11]
  outcome: inactive
[12]
  outcome: inactive
[14]
  outcome: inactive
[15]
  outcome: inactive
[16]
  outcome: inactive
CD40, CD40 (gene 958)
  outcome: inactive
[18]
  outcome: inactive

## CCCCCCCCCC(=O)OCC
[1]
  AC50: 30.2 µM (active)
[2]
  outcome: inactive
[3]
  outcome: inactive
[5]
  outcome: inactive
[6]
  AC50: 31.9 µM (active)
[7]
  AC50: 31400 nM (active)
[8]
  outcome: inactive
[9]
  outcome: inactive
[10]
  outcome: inactive
[11]
  outcome: inactive
[12]
  outcome: inactive
[13]
  AC50: 32.2 µM (active)
[14]
  AC50: 13.3 µM (active)
[15]
  outcome: inactive
[16]
  outcome: inactive
CD40, CD40 (gene 958)
  outcome: inactive
[18]
  outcome: inactive

## CC=CC(=O)C1=C(C)C=CCC1(C)C
[1]
  outcome: inactive
[2]
  outcome: inactive
[3]
  outcome: inactive
[5]
  outcome: inactive
[6]
  outcome: inactive
[7]
  AC50: 16 nM (active)
[8]
  outcome: inactive
[9]
  outcome: inactive
[10]
  outcome: inactive
[11]
  outcome: inactive
[12]
  outcome: inactive
[13]
  outcome: inactive
[14]
  outcome: inactive
[15]
  outcome: inactive
[16]
  outcome: inactive
CD40, CD40 (gene 958)
  outcome: inactive
[17]
  outcome: inactive
[18]
  outcome: inactive
